This is a sample that favours compounds with a hit; in the whole collection about 1.8% have one here.
LYPLA2 counter: LYPLA2 inhibitors, primary screen, counter-screen for PME1 inhibitor project, biochemical, fluorescence polarization, FP-Rh probe ABPP; recombinant LYPLA2; inhibition, % at 5.9 µM; actives 0.38% (n = 320,000); AID 2177, 2009;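 active = inhibition above the screen-wide mean plus 3 SD, limit set per campaign, cut at about 26% in these data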;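 also: 0% = LYPLA2 with DMSO and 100% = wells lacking LYPLA2 enzyme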
Target sequence (O95372 whole entry, looked up): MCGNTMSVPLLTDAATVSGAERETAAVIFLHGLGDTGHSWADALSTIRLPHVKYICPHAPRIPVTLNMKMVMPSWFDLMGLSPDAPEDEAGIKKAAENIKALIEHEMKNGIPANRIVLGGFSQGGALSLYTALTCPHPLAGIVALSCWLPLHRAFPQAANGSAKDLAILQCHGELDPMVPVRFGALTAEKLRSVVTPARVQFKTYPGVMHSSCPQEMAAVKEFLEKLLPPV
GSTO1 counter: inhibitors of recombinant GSTO1, primary screen, counter-screen for RBBP9 inhibitor project, biochemical, fluorescence polarization. actives 1.1% (n = 300,000). inhibition, % at 5.96 µM. activity-based probe fluorescence polarization;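 active = inhibition above the campaign mean inhibition plus 3 SD, cut at about 35% in these data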;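 also: 0% = GSTO1-1 with DMSO and 100% = wells lacking GSTO1-1 enzyme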
Target sequence (P78417 whole entry, looked up): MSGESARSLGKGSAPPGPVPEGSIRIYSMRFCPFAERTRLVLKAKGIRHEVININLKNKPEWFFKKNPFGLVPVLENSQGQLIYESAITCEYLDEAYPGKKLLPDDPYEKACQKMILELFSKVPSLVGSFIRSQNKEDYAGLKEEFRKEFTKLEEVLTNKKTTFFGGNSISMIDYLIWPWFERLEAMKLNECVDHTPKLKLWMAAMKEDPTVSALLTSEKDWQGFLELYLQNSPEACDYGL
PME-1 inh: PME-1 inhibitors via competitive probe labeling, primary screen, biochemical, fluorescence polarization, FP-Rh probe, HTS; inhibition, % at 5.9 µM; recombinant PME-1; AID 2130, 2009; actives 0.53% (n = 320,000); Protein phosphatase methylesterase 1 (Homo sapiens), Q9Y570;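 active = inhibition above the campaign mean of all compounds plus 3 SD, cut at about 26% in these data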;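 also: competitive labeling of PME-1 active site by serine hydrolase directed probe; 0% = PME-1 with DMSO and 100% = wells lacking PME-1 enzyme; inhibitors block probe labeling so polarization falls and inhibition rises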
PAD4 FP inh: human PAD4 inhibitors, primary screen, biochemical, fluorescence polarization, 1536-well format; actives 0.41% (n = 330,000); inhibition, % at 6.36 µM; recombinant PAD4, RCA probe fluorescence polarization; AID 485272, 2010; Protein-arginine deiminase type-4 (Homo sapiens), Q9UM07;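 active = percent inhibition above a cutoff equal to the mean of all tested compounds plus 3 SD, cut at about 15% in these data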;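 also: 0% = PAD4 with RCA probe and DMSO and 100% = probe without PAD4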
Fam108B inh: mouse Fam108B serine hydrolase inhibitors, primary screen, counter-screen for RBBP9 inhibitor project, biochemical, fluorescence polarization; inhibition, % at 9.51 µM; recombinant Fam108B, FP-Rh probe fluorescence polarization; AID 1947, 2009; actives 0.33% (n = 300,000);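 active = inhibition above the screen mean inhibition plus 3 SD, computed separately per campaign, cut at about 18% in these data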;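 also: inhibitors lower polarization as less probe binds the enzyme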
LYPLA1 inh: LYPLA1 inhibitors, primary screen, counter-screen for PME1 inhibitor project, biochemical, fluorescence polarization, FP-Rh probe ABPP. Acyl-protein thioesterase 1 (Homo sapiens), O75608. recombinant LYPLA1. inhibition, % at 5.9 µM. actives 0.16% (n = 320,000);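 active = inhibition above the mean of all tested compounds plus 3 SD, set per campaign, cut at about 14% in these data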;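 also: inhibitors block serine hydrolase probe labeling of LYPLA1 so polarization falls; 0% = enzyme with DMSO and 100% = wells lacking LYPLA1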
GSTO1 inh conf: GSTO1 inhibitor hit confirmation, counter-screen for RBBP9 inhibitor project, biochemical, fluorescence polarization, triplicate; recombinant GSTO1, probe fluorescence polarization; actives 54% (n = 2,400); shares compounds with GSTO1 counter; inhibition, % at 5.96 µM;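 active = inhibition above the primary screen's cutoff, its mean inhibition plus 3 SD, cut at about 35% in these data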;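 also: loss of polarization as inhibitors block binding of rhodamine sulfonate ester activity probe; 0% = GSTO1 with DMSO and 100% = wells lacking GSTO1 enzyme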
The depositor's hits bear a star; x = not tested or not shown.

SMILES	LYPLA2 counter	GSTO1 counter	PME-1 inh	PAD4 FP inh	Fam108B inh	LYPLA1 inh	GSTO1 inh conf
Cc1nn(-c2ccccc2)c2c1C(c1ccc([N+](=O)[O-])cc1)C(C#N)=C(N)O2 (stereo unspecified)	5.6	12.3	3.3	-13.1	3.2	0.7	x
CC(=NCCCn1ccnc1)c1c(-c2ccccc2)[nH]n(-c2nc3ccccc3s2)c1=O	-5.5	56.6*	-3.5	0.9	3.7	-4.0	4.6
O=C(CCc1ccc(Oc2cc([N+](=O)[O-])cc([N+](=O)[O-])c2)cc1)NC1CCCC1	5.3	9.4	25.8	0.8	5.2	3.5	x
N/C(=C\C(=O)c1cc(Cl)ccc1O)C(Cl)(Cl)Cl	4.9	65.2*	-2.0	-2.3	-1.4	1.2	77.1*
Nn1c(-c2ccc(F)cc2)nc2ccccc2c1=O	-0.8	1.3	-2.1	-1.9	1.2	1.6	x
CCOc1ccc(C2C(C(=O)/C=C/c3ccco3)=C(O)C(=O)N2CCN2CCOCC2)cc1OC (stereo unspecified)	-10.8	38.4*	-8.2	-2.8	-1.6	-4.7	6.4
c1ccc(-c2c(-c3ccccc3)n(Cc3ccco3)c3ncnc(NCCCn4ccnc4)c23)cc1	1.4	10.6	12.2	-4.1	2.7	2.9	x
Cc1ccc(S(=O)(=O)Nc2ccc(O)c3cccnc23)cc1	2.3	49.6*	1.1	6.3	-3.5	0.0	-0.3
CCS(=O)(=O)CCSc1nc2ccccc2o1	9.9	11.7	-0.5	0.1	3.1	2.9	x
C=CCn1c(SCC(=O)c2ccc(O)c(O)c2)nnc1-c1cccnc1	3.4	40.2*	-3.2	1.2	3.6	-2.4	13.4
CS(=O)(=O)Cc1ccc(C(=O)Nc2cccc(-c3nc4ccccc4[nH]3)c2)cc1	-26.8	-29.3	-37.1	-3.0	-17.1	-17.4	x
COc1cc(CNc2ccc(N3CCCC3)cc2)cc(Cl)c1OC	2.5	59.0*	6.0	-10.3	7.2	-0.1	56.5*
O=C1c2ccccc2NC(c2ccc(-c3ccccc3F)o2)N1O (stereo unspecified)	-0.8	x	7.5	-4.0	x	0.3	x
COc1ccc(C(=O)NCC(c2ccco2)N2CCc3ccccc32)c(OC)c1 (stereo unspecified)	-1.9	10.9	5.8	-1.0	4.4	0.0	x
Cc1c(C)c2ccc(OCC(=O)NCCN3CCOCC3)c(C)c2oc1=O	-7.5	4.9	-4.3	1.2	-1.2	0.2	x
N#CC(=C=[N-])c1nc2ccccc2nc1-[n+]1cccc(NC(=O)c2ccccc2)c1	-1.8	59.0*	7.3	2.0	-0.6	0.3	23.3
Oc1ccc(CCNc2c3ccccc3nc3ccccc23)cc1O	7.8	47.8*	-24.7	0.6	17.8	6.8	4.7
C=CCNC(=S)NNC(=O)c1cc(O)ccc1O	4.2	61.9*	3.3	-2.5	1.1	0.7	6.6
Cc1cc([N+](=O)[O-])cc2c1NC(=O)C2(O)N1CCOCC1 (stereo unspecified)	2.8	38.0*	7.0	-5.1	4.4	-1.0	14.9
CC(=O)OCCCNc1cc(Sc2nc3ccccc3s2)c2nonc2c1[N+](=O)[O-]	-5.4	45.2*	6.6	-15.3	4.5	0.6	6.7
Cc1ccc(-c2csc3ncn(CC#N)c(=O)c23)cc1	5.3	17.8	6.6	-3.2	3.3	-0.8	x
O=S(=O)(/C=C/c1ccccc1)N1CCOCC1	1.5	2.8	-3.2	-3.3	-2.9	-0.1	x

Compound activity (PubChem BioAssay)
